SMN2 splice up – qHTS Assay for Enhancers of SMN2 Splice Variant Expression; Potency, µM (highest dose often 46.1 µM), without a hit: top-dose activity change, positive = activation, actives largely listed as activators; HEK293 SMN2-luciferase splicing reporter, luminescence, 30-36 h; actives 2.8% (n = 210,000); further: % of control where 0% means no effect; nearly all actives have a fitted effect of over 55% in size
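qHTS luciferase splicing reporter: luminescence rises when SMN2 exon 7 is included in transfected HEK293 cells. Compound exposure lasted 30-36 h at 37C, with 4.5 mM final sodium butyrate as control, followed by a ONE-Glo read.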
ELG1 DNA repair – qHTS screen for small molecules that inhibit ELG1-dependent DNA repair in human embryonic kidney (HEK293T) cells expressing luciferase-tagged ELG1; HEK293T ELG1-luciferase reporter, luminescence, 16 h; DNA damage induced by 5-fluorouridine; Potency, µM (titrated, usually from 46.1 µM), inactives show top-dose activity change, negative = inhibition, actives largely listed as inhibitors; actives 2.3% (n = 330,000); further: on the % scale 0 is the no-effect control and ±100 the full control effect; nearly all actives have a fitted effect of over 55% in size
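Luminescence from the luciferase reporter, measured 30 min after ONE-Glo reagent at room temperature, was the read-out. Beforehand, 2,000 cells per well were exposed for 16 hr at 37 °C to 5-fluorouridine together with compound or vehicle.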
NPC1 prom act – qHTS Assay for NPC1 Promoter Activators; Potency, µM (top dose mostly 9.22 µM), without a hit: at the highest dose activation, actives largely listed as activators; actives 2.4% (n = 320,000); Huh7 NPC1 promoter luciferase reporter, 24 h; further: % of control where 0% means no effect; nearly all actives have a fitted effect of over 60% in size
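Compounds in DMSO were transferred onto Huh7 NPC1-luciferase reporter cells pre-incubated 2 h; after 24 h at 37 °C, Amplite reagent was dispensed and luminescence recorded 10 min later.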
ELG1 genotoxic – qHTS screen for small molecules that induce genotoxicity in human embryonic kidney (HEK293T) cells expressing luciferase-tagged ELG1. Potency, µM (top dose mostly 46 µM), without a hit: top-dose activity change, positive = activation, most hits filed as activators. HEK293T ELG1-luciferase reporter, luminescence, 16 h. actives 1.3% (n = 330,000); further: % of control where 0% means no effect; nearly all actives have a fitted effect of over 60% in size
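Step 1: seed 2,000 HEK293T ELG1-luciferase cells per well. Step 2: add compound or DMSO, incubate 16 hr at 37 °C. Step 3: ONE-Glo, 30 min at room temperature, read luminescence.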
FLuc modulator – qHTS profiling assay for firefly luciferase inhibitor/activator using purifed enzyme and Km concentrations of substrates (counterscreen for miR-21 project); purified FLuc, Km substrates, luminescence inhibition; Potency, µM (series often up to 57.5 µM), for the others: top-dose activity change, negative = inhibition, most hits filed as inhibitors; actives 6.9% (n = 360,000); AID 588342, 2011;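 further: plate controls were vehicle for no effect and reference inhibitor for full effect; nearly all actives have a fitted effect of over 55% in size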
Target sequence (P08659 whole entry, looked up): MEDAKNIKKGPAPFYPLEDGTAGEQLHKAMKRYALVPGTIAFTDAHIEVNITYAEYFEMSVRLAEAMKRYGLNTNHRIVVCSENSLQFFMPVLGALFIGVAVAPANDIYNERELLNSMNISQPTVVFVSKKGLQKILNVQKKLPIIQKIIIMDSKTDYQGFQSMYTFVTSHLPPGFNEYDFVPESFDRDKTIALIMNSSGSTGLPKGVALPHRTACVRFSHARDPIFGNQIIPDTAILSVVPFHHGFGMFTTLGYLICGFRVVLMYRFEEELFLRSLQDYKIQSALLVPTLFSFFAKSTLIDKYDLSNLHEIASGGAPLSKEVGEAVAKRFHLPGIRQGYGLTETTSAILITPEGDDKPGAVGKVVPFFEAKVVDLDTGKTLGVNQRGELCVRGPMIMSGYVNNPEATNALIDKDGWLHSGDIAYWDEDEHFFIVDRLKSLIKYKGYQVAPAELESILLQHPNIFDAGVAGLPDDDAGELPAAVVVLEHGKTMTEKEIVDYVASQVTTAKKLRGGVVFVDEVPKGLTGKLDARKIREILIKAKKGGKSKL
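Purified P. pyralis luciferase, 10 nM final, with Km-level 10 uM D-luciferin and 10 uM ATP in 50 mM Tris acetate pH 7.5, 10 mM Mg acetate, 0.01% Tween-20, 0.05% BSA; 6-point qHTS titration about 60 µM downward; luminescence read.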
Rab9 promoter act – qHTS Assay for Rab9 Promoter Activators | Huh7 Rab9 promoter-luciferase reporter, luminescence, 24 h | Potency, µM (titrated, usually from 9.22 µM), for the others: at the top dose activation, negative = inhibition, actives largely listed as activators | actives 2.8% (n = 320,000) | AID 485297, 2010; further: % of control where 0% means no effect; nearly all actives have a fitted effect of over 60% in size
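Steps: seed 1500 Huh7 Rab9-luc cells per well, rest 2 h at 37 °C; add compound in DMSO; incubate 24 h; add luciferase reagent, 10 min ambient; read luminescence.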
Active calls of the source: *; ? = inconclusive; . = not tested or not shown; [ ] = another dose, or the depositor's remark. Only some compounds are listed: those with a hit (about 9.2% of all), similar ones and a draw of the others. The call rests on the fitted dose curve; in most records, active means well fitted curve in the direction sought with a large enough effect; inconclusive means small, poorly fitted or top-dose-only effect, or another doubt; inactive means no such curve, though single readings can be large; an effect the other way counts as inactive or inconclusive. Potency means the concentration at half of the fitted maximal effect.

SMILES	SMN2 splice up	ELG1 DNA repair	NPC1 prom act	ELG1 genotoxic	FLuc modulator	Rab9 promoter act
CC(C)c1ccc(NC(=O)CN(C)S(=O)(=O)c2ccc3c(c2)n(C)c(=O)c(=O)n3C)cc1	3%	.	.	.	-14%	.
Cc1csc(NC(=O)CCC(=O)c2cccs2)n1	-13%	?	6%	-18%	-13%	7%
O=c1c2cc3c(cc2n(Cc2ccc(Cl)cc2)c(=O)n1Cc1nc(-c2ccccc2)no1)OCO3	.	.	.	.	-5%	.
CCN(CC)S(=O)(=O)c1cccc(-c2nnc(SC(C)C(=O)NCCC3=CCCCC3)o2)c1 (stereo unspecified)	-28%	23µM*	-2%	-11%	3%	-5%
CCc1c(C)nc(SCC(=O)NNC(=O)c2ccco2)[nH]c1=O	.	-1%	-7%	0%	-1%	4%
Cc1nc(-c2ccc3c(c2)OCCO3)cs1	?	?	2.8µM*	?	21µM*	3.2µM*
Cc1cc(C)nc(NC(=O)/C=C/c2ccc3c(c2)OCO3)c1	.	?	3.2µM*	?	2.1µM*	2.5µM*
S=C(Nc1ccc(Nc2ccccc2)cc1)Nc1ccccn1	-68%	12%	-12%	?	?	-6%
CCCn1cc(S(=O)(=O)c2cc(C)ccc2C)c(=O)c2cc(F)c(N3CCOCC3)cc21	.	.	.	.	-5%	.
CCOc1ccc(OCc2cccc(C(=O)O)c2)cc1	0.032µM*	?	-22%	-29%	0.017µM*	-25%
Cc1occc1C(=O)Nc1ccccc1C(=O)O	-3%	?	12%	?	27µM*	16%
CC1CCN(c2ccc(-c3nc(-c4ccccc4)no3)cc2[N+](=O)[O-])CC1	.	.	.	.	-6%	.
Cc1ccc(Cc2nc(-c3cccnc3)no2)cc1	10%	?	14%	6%	?	7%
COc1ccc(-c2c(-c3ccccc3OC)sc3ccccc23)cc1C=O	.	?	8%	2%	?	-1%
COc1ccc(NC(=O)/C=C/c2cccc(C(F)(F)F)c2)cn1	.	18µM*	-2%	-22%	?	-1%
COC(=O)C1CCCN1C(=O)COc1ccc(Cl)cc1Br (stereo unspecified)	11%	20%	-4%	-1%	-14%	-4%
CCc1ccc(-n2nc3ccc(NC(=O)c4cc(Cl)c(OC)c(Cl)c4)cc3n2)cc1	5%	.	.	.	54%	.
COc1ccc(C2N(Cc3ccccc3)CCN2Cc2ccccc2)cc1[N+](=O)[O-]	-2%	8%	-3%	0%	2%	-3%
Nc1sc(-c2ccccc2)cc1C(=O)O	-3%	?	14%	26%	-20%	9%
Nc1ccc2c(c1)C(=O)C(=O)c1ccccc1-2	-62%	4.6µM*	-34%	-21%	?	-41%
CCOC(=O)[C@H]1[C@H]2COc3ccc(C)cc3[C@@H]2N2C(=O)c3cc(Br)ccc3NC(=O)[C@@]12C	.	-21%	.	-1%	.	.
Cc1ccccc1NC(=O)/C(C#N)=C\c1cc(C)n(-c2ccc(C(=O)O)cc2)c1C	.	15%	-3%	0%	-14%	-1%
CCOc1ccc(NC(=O)/C(C=Nc2ccccc2)=C(\C)O)cc1	.	8%	-2%	-9%	12µM*	3%
COc1nc(-c2ccccc2)ccc1-c1noc(-c2ccccc2)n1	?	?	4µM*	18µM*	24µM*	2.8µM*
COc1ccc(CCN2C(=O)N(c3ccc(F)cc3)C(=O)C2CC(=O)Nc2ccc(OC)cc2)cc1 (stereo unspecified)	5%	.	.	.	-10%	.
SMILES	SMN2 splice up	ELG1 DNA repair	NPC1 prom act	ELG1 genotoxic	FLuc modulator	Rab9 promoter act
COc1ccc(/C=N/Nc2ccc([N+](=O)[O-])cc2)cc1O	.	?	18%	12µM*	7.6µM*	?
Cc1ccc(OCCSc2ncccn2)c(C)c1	3.2µM*	?	0.63µM*	?	2.1µM*	0.5µM*
COc1ccc(NC(=O)CN(C)C(=O)c2ccccc2Sc2ncnc3sc(C)c(C)c23)cc1	.	16µM*	-4%	-9%	5%	-1%
COC(=O)c1cc(/C=C/c2ccccc2)[nH]n1	.	?	?	17%	17µM*	?
CCOC(=O)c1c(NC(=O)/C=C/c2ccc(C)o2)sc(C)c1C	.	6%	25%	-1%	-14%	23%
CC(=O)c1cccc(NC(=O)C(CC(C)C)NC(=O)C2CCCCC2)c1 (stereo unspecified)	-17%	0%	-1%	13%	-4%	-2%
O=C(Nc1nc(-c2ccco2)c(-c2ccco2)s1)C1CCC1	13%	-13%	0%	4%	19µM*	-6%
COc1cccc(NC(=O)Nc2ccccc2C(N)=O)c1	22%	18%	-2%	0%	21µM*	-5%
CCCN(Cc1nnc(-c2cccs2)o1)C(=O)CN1C(=O)NC2(CCC(C)CC2)C1=O (stereo unspecified)	.	?	-1%	2%	1%	1%
Cc1ccc(NC(=O)CSc2nc3ccc(NC(=O)c4cccs4)cc3s2)c(C)c1	.	.	.	.	-18%	.
COc1ccc(N2CCN(C(=O)CSc3nnc(NC(=O)C4CCC4)s3)CC2)cc1	.	?	-4%	-3%	0%	-15%
Cc1ccc(OCc2ccoc2C(=O)O)cc1C	3%	?	0%	5%	19µM*	-3%
C/C(O)=C\c1nc2ccccc2oc1=O	1%	-14%	-4%	-1%	2%	14%
COc1ccccc1OCCCOc1ccc([N+](=O)[O-])cc1Cl	?	?	?	16%	5.4µM*	4.5µM*
Cc1ccccc1OCc1nnc(SCC(=O)Nc2ccc3nc(SCC(=O)NC(C)(C)C)sc3c2)n1C	-31%	?	3%	-5%	2%	4%
CCOc1ccc(OCc2ccc(C(=O)N(CC)CC)cc2)cc1	24%	?	?	6%	15µM*	?
CC(C)(C)c1ccc(S(=O)(=O)N2CCN(CC(O)CN3CCOCC3)CC2)cc1 (stereo unspecified)	.	-1%	.	2%	.	.
CCn1c(-c2ccc(F)cc2)cnc1SCC(=O)N1CCCCC1C (stereo unspecified)	1%	?	?	6.5µM*	11µM*	?
COc1ccc(CCNC(=O)C2CCCN(c3nc4c(C)cc(C)cc4s3)C2)cc1OC (stereo unspecified)	2.8µM*	.	.	.	?	.
COc1ccc(/C=N/Nc2nc(Nc3ccccc3)nc(N3CCCCC3)n2)c(OC)c1	-21%	21µM*	-2%	-2%	6.7µM*	-3%
Nc1c(-c2ccc3c(c2)OCCO3)oc2ccccc2c1=O	.	?	?	10µM*	9.5µM*	?
Nc1ccc(S(=O)(=O)NNC(=O)C(=O)NNc2ccccc2)cc1	-40%	17%	0%	11%	1%	-6%
